hDAT+cocaine – changed human dopamine transporter uptake under cocaine IC80 | Q01959 | LLC-PK1 hDAT cells, [14C]-dopamine uptake with cocaine IC80; actives deviate in either direction | B-score at 10 µM | 110,000 tested, 1.3% active | AID 449768;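 active = Z score or B-score, a plate-position-corrected score, falls beyond the plate's 99.7% confidence bounds, in either direction; inactive = both scores lie inside the 99.7% bounds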
Target sequence (Q01959 whole entry, looked up): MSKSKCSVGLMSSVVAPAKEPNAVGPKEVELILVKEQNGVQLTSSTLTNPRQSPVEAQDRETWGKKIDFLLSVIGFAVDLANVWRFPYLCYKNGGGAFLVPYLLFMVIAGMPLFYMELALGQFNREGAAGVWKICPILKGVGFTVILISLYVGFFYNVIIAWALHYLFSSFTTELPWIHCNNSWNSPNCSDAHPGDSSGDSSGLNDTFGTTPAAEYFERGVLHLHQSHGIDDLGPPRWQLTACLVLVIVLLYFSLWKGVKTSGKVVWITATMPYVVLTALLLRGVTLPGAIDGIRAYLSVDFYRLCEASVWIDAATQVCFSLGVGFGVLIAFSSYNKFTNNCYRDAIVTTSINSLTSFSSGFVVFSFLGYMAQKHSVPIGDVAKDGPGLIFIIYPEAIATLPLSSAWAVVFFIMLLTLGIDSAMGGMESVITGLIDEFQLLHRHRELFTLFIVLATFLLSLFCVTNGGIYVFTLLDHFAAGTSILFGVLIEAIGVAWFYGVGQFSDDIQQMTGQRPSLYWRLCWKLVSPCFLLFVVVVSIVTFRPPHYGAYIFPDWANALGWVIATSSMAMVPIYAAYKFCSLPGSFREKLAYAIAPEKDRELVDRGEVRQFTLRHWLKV
PostGolgi yeast – growth inhibition of a yeast mutant, post-Golgi transport screen | inhibition, % at 10 µM | 98,000 tested, 0.9% active | post-Golgi transport phenotypic cell assay;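 also: yeast cells grown in 1536-well plates; yeast grown about 18 h at 30C before absorbance read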
PLAP act – activators of human placental alkaline phosphatase | activation fold at 20 µM | AID 696 | P05187 | 96,000 tested, 1.2% active | purified PLAP enzyme, luminescent substrate read-out; hits give high values; in the data active = activation fold above about 2
PostGolgi ctrl – growth of the yeast control strain, post-Golgi counter-screen | efflux-deficient yeast background strain, growth absorbance A615, 16 h | inhibition, % at 10 µM | 98,000 tested, 5% active | AID 738
Cav3 T inh – blocks human Cav3.2 T-type calcium channel. AID 449739. Cav3.2-expressing cells, Fluo-4 calcium fluorescence FDSS; hits give low values. O95180. 100,000 tested, 4% active. B-score at 10 µM;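 active = single-dose well whose peak fluorescence ratio is a statistical outlier from its plate by either plate-standardised score or position-corrected B-score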
D1 allo mod – allosteric modulators of human D1 dopamine receptor | P21728 | HEK293 D1, CRE-luciferase, dopamine EC30 potentiation; actives deviate in either direction | B-score at 10 µM | 58,000 tested, 5.9% active | AID 641;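 active = luminescence count or its row- and column-corrected plate score outside the 99.7% band of the plate's sample wells, on either side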
D1 PAM confirm – confirmation of human D1 dopamine receptor allosteric modulators | luminescence at 10 µM | 2,200 tested, 88% active | shares compounds with D1 allo mod | HEK293 D1 CRE-luciferase, dopamine EC30 potentiation; hits give high values;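 active = luminescence in either of two replicates above the same-plate mean plus 3 SD of the low-dose dopamine control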
D1 ag no DA – activates D1 CRE-luciferase signal without dopamine present | shares compounds with D1 allo mod | luminescence at 10 µM | 1,900 tested, 0.8% active | HEK293 D1 CRE-luciferase, luminescence, no dopamine; hits give high values; in the data active = luminescence above about 3900
Isoprot counter – isoproterenol response counter-screen activity for D1 modulators; calls only at 10 µM; shares compounds with D1 allo mod; AID 647; HEK293 D1 CRE-luciferase, isoproterenol EC30 counter-screen; 2,200 tested, 63% active;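 active = luminescence in either replicate above plate mean of wells with a partly effective reference agonist dose plus 3 SD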;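 also: isoproterenol raises cAMP through native beta-adrenoceptor Gs so signal bypasses D1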
Large screens that a line does not name were inactive (follow-up assays come after a bar, where shown). Sampled rows, rich in hits. Any-hit rate of the full collection: about 12%. Rule as the data show it, unless noted: active = inhibition above about 30%; inactive = the rest.

CCc1cc2c(=O)c(-c3nc4ccccc4n3C)c(C)oc2c(CN2CCN(C)CC2)c1O	none (no result: hDAT+cocaine, PLAP act, Cav3 T inh)
Brc1cc2c(cc1Cn1c(-c3cncs3)nc3ccccc31)OCO2	D1 allo mod 19.6 | D1 PAM confirm 14624 | D1 ag no DA inactive | Isoprot counter active
CCSc1nc(N2CCOCC2)c2ccccc2n1	D1 allo mod 10.4 | D1 PAM confirm 15840 | Isoprot counter active
O=C(Nc1ccccc1Cl)N1CCN(c2ccc3nnc(-c4ccccc4)n3n2)CC1	D1 allo mod 5.4 | D1 PAM confirm 14068 | Isoprot counter active
CCOC(=O)c1cnn(-c2cccc(Cl)c2)c1N	D1 allo mod 4.6 | D1 PAM confirm 12468 | D1 ag no DA inactive | Isoprot counter inactive
CC1(C(=O)NC2CCCCC2)CCC(=O)N1Cc1cccnc1 (stereo not drawn)	D1 allo mod 7.47 | D1 PAM confirm inactive | D1 ag no DA inactive | Isoprot counter inactive
CCCn1c2c(c(O)c(C(=O)NC)c1=O)CCCC2	D1 allo mod 4.6 (no result: PLAP act) | D1 PAM confirm 9448 | D1 ag no DA inactive | Isoprot counter inactive
CCOC(=O)N1CCC(=NNS(=O)(=O)c2cccc([N+](=O)[O-])c2)CC1	none (no result: D1 allo mod)
COC(=O)Nc1c(-c2ccccc2)nc2ccc(C)cn12	D1 allo mod 3.05 (no result: Cav3 T inh) | D1 PAM confirm inactive | D1 ag no DA inactive | Isoprot counter inactive
Cc1cc(C)c2c(c1)-c1cc(C)nn1C(c1ccc3c(c1)OCO3)N2 (stereo not drawn)	PostGolgi ctrl 47, D1 allo mod 4.4 | D1 PAM confirm 10424 | Isoprot counter active
CCNc1nc(NC(C)C)nc(N(C#N)Cc2ccccc2)n1	D1 allo mod 8.86 (no result: Cav3 T inh) | D1 PAM confirm 22672 | D1 ag no DA inactive | Isoprot counter active
COC(=O)c1nn(-c2ccccc2)c(Sc2ccc(Br)cc2)c1/C=N/O	none (no result: D1 allo mod)
COc1ccc([N+](=O)[O-])cc1NC(=S)NC(NC(=O)C(c1ccccc1)c1ccccc1)C(Cl)(Cl)Cl (stereo not drawn)	none (no result: D1 allo mod)
Cc1cccc(C)c1-n1c(SCC(=O)NCc2ccco2)nc2ccccc2c1=O	none (no result: D1 allo mod)
CCCCN(CC)C(=O)c1ccc(Cl)c(Cl)c1	D1 allo mod 3.8 | D1 PAM confirm 7124 | D1 ag no DA inactive | Isoprot counter inactive
Nc1c(C(=O)OCC2CCCO2)c2nc3ccccc3nc2n1-c1ccc2c(c1)OCCO2 (stereo not drawn)	PostGolgi yeast 43, D1 allo mod 5.1 | D1 PAM confirm inactive | Isoprot counter inactive
COCCCn1c(-c2ccc(Cl)cc2)n[nH]c1=S	none (no result: D1 allo mod)
Cc1nn(-c2ccccc2)c(C)c1C(=O)Nc1nnc(-c2ccco2)o1	none
O=c1o[nH]c(-c2ccccc2)c1C1=NCCCCC1	D1 allo mod 9 (no result: PLAP act) | D1 PAM confirm inactive | D1 ag no DA inactive | Isoprot counter inactive
CCOC(=O)c1ccc(COC(=O)c2nonc2N)cc1	none
O=C(O)CCNc1ccc2c(c1)OCCO2	none
O=C(CCSCCc1ccccn1)Nc1ccc(Br)cn1	none (no result: D1 allo mod)
C/C=C/CSc1nc2c(c(=O)[nH]c(=O)n2C)n1Cc1ccc(C)cc1	D1 allo mod 19.6 | D1 PAM confirm 16484 | D1 ag no DA inactive | Isoprot counter active
C=CCn1c(=O)c2ccccc2n2c(SCc3c(C(=O)OCC)oc4ccccc34)nnc12	none (no result: PostGolgi yeast, PostGolgi ctrl)
O=C1[C@H]2[C@@H](C(=O)N1c1cccc3ccccc13)C1(C(=O)c3ccccc3C1=O)N1CCC[C@@H]21	none (no result: D1 allo mod)
Cc1noc(NS(=O)(=O)c2ccc(N3Cc4ccccc4C3=O)cc2)c1C	D1 allo mod 6.6 | D1 PAM confirm 15188 | D1 ag no DA inactive | Isoprot counter active
Nc1nncn1C(=O)CCc1ccccc1	none
C=C(C)C1Cc2nc(N)nc(C)c2C1 (stereo not drawn)	D1 allo mod 14 | D1 PAM confirm 14408 | D1 ag no DA inactive | Isoprot counter active
Nc1ccccc1-c1nc2ccccc2[nH]1	none
Oc1ccc(-c2nc3ccccn3c2NCc2ccco2)cc1	none (no result: D1 allo mod)
Cc1cc(N2CCN(C(=O)c3ccco3)CC2)n2ncnc2n1	none (no result: PostGolgi yeast, PLAP act, PostGolgi ctrl)
Cc1nccn1-c1cc(C(C)C)c(C#N)c2nc3ccccc3n12	none (no result: hDAT+cocaine, PostGolgi yeast, PLAP act, PostGolgi ctrl, Cav3 T inh)
CCOc1ccccc1Nc1nc(N)nc(CSc2nccc(C)n2)n1	D1 allo mod 3.6 | D1 PAM confirm 6988 | Isoprot counter inactive
CCOC(=O)c1c(NC(=O)OC)sc(C(=O)N(C)C)c1C	D1 allo mod 4.1 | D1 PAM confirm 13484 | D1 ag no DA inactive | Isoprot counter active
CC(NC(=O)CSc1nnc(COc2ccccc2)o1)c1ccccc1 (stereo not drawn)	none (no result: D1 allo mod)
C/C(Cl)=C/Cn1c(SCc2ccc(Cl)cc2)nc2c1c(=O)[nH]c(=O)n2C	D1 allo mod 8.76 | D1 PAM confirm 10156 | D1 ag no DA inactive | Isoprot counter active
COc1ccccc1NC(=O)Cc1csc(N)n1	none
Clc1ccccc1CSc1cc2c(nn1)-c1ccccc1CC2	none (no result: hDAT+cocaine, Cav3 T inh, D1 allo mod)
CCN(CC(=O)Nc1ccc2c(c1)OCCO2)c1nc(-c2cccnc2)nc2ccccc12	D1 allo mod 3.6 | D1 PAM confirm 7472 | D1 ag no DA inactive | Isoprot counter active
OCC(CO)(CO)n1cnnn1	D1 allo mod 3.5 | D1 PAM confirm inactive | D1 ag no DA inactive | Isoprot counter inactive
CSc1nc2c(c(=O)[nH]c(=O)n2C)n1C/C=C(\C)Cl	D1 allo mod 15.1 | D1 PAM confirm 24712 | D1 ag no DA inactive | Isoprot counter active
CCc1c(C)c(C#N)c2nc3ccccc3n2c1N(C)C	D1 allo mod 4.9 | D1 PAM confirm 9428 | D1 ag no DA inactive | Isoprot counter active
CCCOc1ccc(-c2nc(=S)[nH][nH]2)cc1	none (no result: D1 allo mod)
Cc1ccc(S(=O)(=O)N2CCN(S(=O)(=O)c3ccc(C)cc3)C2c2ccccc2)cc1	none (no result: D1 allo mod)
CC(=O)c1nn(-c2cccc(Cl)c2)cc1C(=O)c1ccco1	D1 allo mod 4.3 | D1 PAM confirm 12508 | D1 ag no DA inactive | Isoprot counter inactive
CCOCCn1c(SCC(=O)OCc2ccccc2)nc2c1c(=O)[nH]c(=O)n2C	none (no result: PostGolgi yeast, PLAP act, PostGolgi ctrl)
CCOC(=O)c1sc(-c2ccccc2)cc1N	D1 allo mod 6.1 | D1 PAM confirm 12680 | D1 ag no DA inactive | Isoprot counter inactive
Cc1cc(C)n2nc(SCc3cc(=O)n4c(C)cccc4n3)nc2n1	none (no result: hDAT+cocaine, PostGolgi yeast, PLAP act, PostGolgi ctrl, Cav3 T inh)
CCOC(=O)c1cnc(-n2nc(C)cc2C)nc1Nc1cccc(C(=O)O)c1	D1 allo mod 4.3 | D1 PAM confirm 9100 | D1 ag no DA inactive | Isoprot counter inactive
C/C(=N\NC(=O)COc1ccc([N+](=O)[O-])cc1)C(C)(C)C	none (no result: D1 allo mod)
